Screens (PubChem BioAssay)
Nrf2 ARE act: activators of Nrf2 (ARE) signaling | Potency, µM (highest dose often 46.1 µM), usual class: activators | AID 624171 | 410,000 compounds, 0.31% hits | AREc32 ARE-luciferase reporter (MCF7-derived line), luminescence, 24 h; note: nearly all actives have a fitted effect of over 65% in size
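Luminescent ARE reporter assay in AREc32_Fluc cells: overnight plating at 37 deg C, 24 hr compound incubation, Steady-Glo added, 30 min RT before reading.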
A549 tox: A549 cytotoxicity, counter-screen for Nrf2 inhibitors | A549 ARE-Fluc cells, CellTiter-Fluor viability, 18-24 h | Potency, µM (top dose mostly 46 µM), usual class: inhibitors | 390,000 compounds, 0.16% hits
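A549 ARE_Fluc cells in 5% FBS OPTI-MEM were exposed to compounds in concentration-response for 18-24 h at 37 deg C. Viability was read by CellTiter-Fluor fluorescence (Ex 405/Em 525) after 30 min, before the luciferase read.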
ALOX12 inh: ALOX12 (human) lipoxygenase inhibition; P18054; purified 12hLO, xylenol orange hydroperoxide absorbance; Potency, µM (titrated, usually from 108 µM), usual class: inhibitors; 580,000 compounds, 1.1% hits; AID 1671190
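Purified human 12hLO (150 nM final) in 25 mM Hepes, 0.01% Triton X-100, pH 7.0 was preincubated 15 min at room temperature with compound. Then 40 uM arachidonic acid was added, 30 min. Hydroperoxide was read by Fe-XO absorbance ratio 573/405 nm.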
IDH1 R132H inh: blocks human mutant IDH1 R132H enzyme. O75874. IDH1-R132H enzyme, NADPH consumption, diaphorase/resazurin fluorescence. Potency, µM (doses to about 76.6 µM), hits mostly inhibitors. 390,000 compounds, 0.093% hits. AID 602179; note: nearly all actives have a fitted effect of over 65% in size
Target sequence (O75874 whole entry R132H, stated change not applied): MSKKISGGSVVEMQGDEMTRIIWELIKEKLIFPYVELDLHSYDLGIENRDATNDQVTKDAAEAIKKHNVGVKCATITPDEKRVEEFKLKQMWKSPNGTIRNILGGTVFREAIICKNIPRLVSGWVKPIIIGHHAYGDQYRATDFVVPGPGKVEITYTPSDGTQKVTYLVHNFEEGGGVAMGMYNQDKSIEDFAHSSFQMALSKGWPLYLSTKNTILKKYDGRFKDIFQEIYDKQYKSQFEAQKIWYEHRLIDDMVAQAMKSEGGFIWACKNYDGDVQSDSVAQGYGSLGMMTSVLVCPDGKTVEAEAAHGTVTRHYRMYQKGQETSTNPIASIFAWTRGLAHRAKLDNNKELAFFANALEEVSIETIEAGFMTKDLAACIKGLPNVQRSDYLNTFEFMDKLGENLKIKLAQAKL
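IDH1-R132H (0.5 ug/mL) preincubated 30 min with compound, then NADPH (0.016 mM) and alpha-KG (2 mM) added; 80 min at RT, pH 7.5. Remaining NADPH coupled via diaphorase/resazurin to fluorescence (540/590 nm); concentration-response curves normalized to no-enzyme control.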
LDHA inh: blocks human lactate dehydrogenase A. P00338. purified LDHA, NADH/diaphorase-resazurin fluorescence; active compounds read low. activity change, % (values are at about 110 or 230 µM). 480,000 compounds, 0.15% hits. AID 1347041; in the data active = activity change below about -30%; inconclusive = mostly about -25% to -30%
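Human LDH5 (2 nM) was incubated with 0.06 mM NADH and 0.2 mM pyruvate for 5 min at room temperature in Tris pH 7.4. Remaining NADH was coupled through diaphorase/resazurin, and resorufin fluorescence was read at 0 and 20 min.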
Nrf2 block: blocks Nrf2 signaling; A549 ARE-Fluc reporter, luciferase luminescence, 18-24 h; 360,000 compounds, 2.1% hits; Potency, µM (series often up to 46 µM), actives largely listed as inhibitors; note: nearly all actives have a fitted effect of over 60% in size
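Nrf2 activity is the BugLite luminescence, read 15 min after reagent at room temperature, following CellTiter-Fluor cytotoxicity readout (30 min, 37C). Compound titrations were applied for 18-24 h to 5000 A549 ARE_Fluc cells/well in 5% FBS OPTI-MEM.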
A number is an active result; n = inactive; u = inconclusive; x = no result given; [ ] = dose if it differs, or a comment. Rows were chosen to be rich in hits. Some 2.7% of all compounds tested hit in one or more screens of this group. Unless noted, calls come from the whole dose curve; as a rule, active = well fitted curve in the direction sought with a large enough effect; inconclusive = small, poorly fitted or top-dose-only effect, or another doubt; inactive = no such curve, though single readings can be large; an effect the other way counts as inactive or inconclusive.

SMILES | Nrf2 ARE act | A549 tox | ALOX12 inh | IDH1 R132H inh | LDHA inh | Nrf2 block
O=C(CSC1=Nc2ccccc2C2=NC(CCC(=O)NC3CCCCC3)C(=O)N12)Nc1cccc(Cl)c1 (centres undefined) | n | u | n | n | n | u
Oc1ccc(NCc2ccccc2F)c2cccnc12 | x | n | x | x | n | n
CCC(C)(C)C1CCc2[nH]nc(C(=O)NCCN3CCOCC3)c2C1 (centres undefined) | n | n | n | n | n | n
Brc1ccc(-c2nnc(CN3CCN(c4ccccc4)CC3)o2)s1 | x | x | n | x | n | x
O=C(Nc1nc(-c2ccccn2)cs1)c1cccc(S(=O)(=O)N2CCOCC2)c1 | n | u | n | n | n | 3.3µM
Cc1ccc(Nc2n[nH]c(=S)s2)cc1 | n | x | 31.6µM | n | n | x
CN1C[C@H]2CON(C)[C@H]2C[C@H]1c1cccc(-c2ccc(C#N)cc2)c1 | n | n | n | n | n | n
O=c1nc(N/N=C/c2c[nH]c3ccccc23)cn[nH]1 | n | n | n | n | n | u
CCCCCC(=O)NNC(=S)NC(=O)c1ccccc1[N+](=O)[O-] | n | u | n | n | n | 23µM
Cc1ccc(S(=O)(=O)N2CCCC2CNC(=O)C(=O)Nc2ccc(F)cc2)cc1 (centres undefined) | n | n | n | n | n | 13µM
N#CC(=Cc1ccccn1)c1nc(-c2ccc(Cl)cc2)cs1 | 13µM | x | u | n | n | x
Fc1cccc(Cl)c1Cn1nnc2c(NCc3ccccn3)ncnc21 | n | n | n | n | n | n
O=C(N/N=C\c1ccc([N+](=O)[O-])s1)c1cncc(Br)c1 | n | 23µM | n | n | n | 16µM
CC(C)n1nnnc1SCC(=O)N(Cc1cccs1)c1ccc2c(c1)OCCO2 | x | x | n | x | n | x
Cc1nn(Cc2ccc(Cl)cc2)c(C)c1NC(=O)COCc1cc(-c2ccco2)on1 | x | x | n | x | n | x
COc1ccc(S(=O)(=O)N2CCN(Cc3cc(OC)c(OC)c(OC)c3)CC2)cc1 | n | n | 0.71µM | n | n | n
N#CC(c1ccccc1)c1ccc2c(C(F)(F)F)cc(C(F)(F)F)nc2n1 (centres undefined) | u | u | n | n | n | 26µM
Cc1noc(C)c1-c1ccc2ncnc(NCc3cccc(-c4ccccc4)c3)c2c1 | x | n | x | x | x | 7.3µM
Cc1ccnn1CC(=O)N/N=C/c1cccs1 | n | n | n | n | n | n
CN1CCN(CCCNC(=O)c2cnn(-c3ccccc3)c2C2CCN(C(=O)OC(C)(C)C)CC2)CC1 | n | u | n | n | n | n
Cc1cccc(C)c1NC(=O)CN(C)C(=O)c1cccc(S(=O)(=O)NCC2CCCO2)c1 (centres undefined) | x | x | n | x | n | x
O=C(O)c1cccc(NC(=S)N/N=C/c2ccccc2OCc2ccc(Br)cc2)c1 | n | n | 16µM | n | n | n
O=S(=O)(CCCCC(Cl)(Cl)Cl)NCc1ccco1 | x | x | n | x | n | x
CC(C)(C)c1ccc(/C=N/c2sc3c(c2C#N)CCCC3)cc1 | x | x | 28µM | x | n | x
Fc1ccccc1-c1nnc(SCc2cn3ccccc3n2)n1C1CC1 | x | x | u | x | n | x
SMILES | Nrf2 ARE act | A549 tox | ALOX12 inh | IDH1 R132H inh | LDHA inh | Nrf2 block
CCNc1nc(-c2ccc(NC(C)=O)cc2F)cs1 | x | x | 7.1µM | x | n | x
Fc1cccc(NC(=S)NC2CCCC2)c1 | x | x | n | x | n | x
CCOc1ccccc1-c1nc(-c2ccc(NC(=O)Cc3ccc(OC)cc3)cc2)no1 | n | n | n | n | n | 21µM
OC[C@H]1O[C@@H](n2cnc3c(Nc4ccccc4)ncnc32)[C@H](O)[C@@H]1O | n | n | n | n | n | u
CCCCOc1ccc(C(=O)OCC(=O)c2ccc(Cl)cc2Cl)cc1 | x | x | n | x | n | x
OCCCNC(=S)Nc1ccc(F)cc1 | x | x | u | x | n | x
Cc1c(Cl)cccc1-n1ncc(C(=O)Nc2ccc(F)cc2F)c1C1CCN(C(=O)OC(C)(C)C)CC1 | n | n | n | n | n | 26µM
CCOCCCNC(=O)c1nnn2cc(-c3ccccc3)[nH]c(=O)c12 | x | x | 18µM | x | x | x
Cc1cccc(NC(=O)c2ccc(CSc3ccc(Cl)cc3)cc2)c1C | x | x | n | x | n | x
COC(=O)c1ccc(C[n+]2ccccc2)cc1 | n | n | n | n | n | n
Cc1ccc(NS(=O)(=O)c2cc([N+](=O)[O-])ccc2NN)c(C)c1 | x | x | 40µM | x | n | x
CN(C)CCCN(C(=O)c1ccc2c(c1)OCCO2)c1nc2ccc(Cl)cc2s1 | x | x | 45µM | x | x | x
CCCCCCNC(=O)CNC(=S)N(Cc1cccs1)C1CCCCC1 | n | u | u | n | n | 16µM
O=c1oc2c(F)cc(F)cc2cc1S(=O)(=O)c1ccc(F)cc1 | 10µM | u | n | x | n | n
COc1ccc(C(=O)/C=C/c2ccc(N3CCCCC3)c([N+](=O)[O-])c2)c(OC)c1 | 13µM | n | n | n | n | u
CCOC(=O)C(=CNNc1cccc(Cl)c1)C(=O)OCC | n | n | 13µM | n | n | u
O=C(CCCOc1ccccc1)Nc1cccnc1 | n | n | n | n | n | n
O=C(NCC1OCCc2ccccc21)c1ccc(NC(=O)c2ccc(Cl)cc2)cc1 (centres undefined) | n | u | n | n | n | 20.6µM
O=C(c1ccc2ccccc2n1)N1CCN(C2CC2)CC1 | x | x | n | x | n | x
COC(=O)c1ccccc1-c1ccc(/C=N/NC(=O)c2cc3ccccc3o2)o1 | n | n | n | n | n | n
CC(=O)C1=C(O)C2(C)c3c(O)c(C)c(O)c(C(C)=O)c3OC2CC1=O (centres undefined) | n | x | 32µM | n | n | x
Cc1ccc(Cn2ncc3c(N4CCOCC4)ncnc32)cc1 | n | n | n | n | n | n
Cc1ccc(C(NC(=O)Cc2n[nH]c(=O)c3ccccc23)c2ccccc2)cc1 (centres undefined) | x | x | n | x | n | x
O=[N+]([O-])c1cc(C(F)(F)F)ccc1N1CCN(S(=O)(=O)c2ccc3c(c2)CCCC3)CC1 | n | n | n | n | n | 15µM
COc1cccc(/C=C/C(=O)c2ccc[nH]2)c1 | 16µM | n | n | n | n | u
SMILES | Nrf2 ARE act | A549 tox | ALOX12 inh | IDH1 R132H inh | LDHA inh | Nrf2 block
CSC1CCCCC1(O)CSc1nc2c(cc1C#N)CCCC2 (centres undefined) | n | n | 7.1µM | n | n | n
C=C(CC)CN1CCCC12Cc1ccccc1CNC2=O (centres undefined) | x | x | n[12.5 µM] | x | x | x
O=C(Cn1nnc(-c2ccccc2)n1)Nc1cccc(S(=O)(=O)N2CCCC2)c1 | n | n | n | n | n | 16µM
CCOC(=O)N1CCN(C(=O)CNC(=O)c2cc3c(OC)cc(OC)cc3n2C)CC1 | x | x | n | x | n | x
O=C(NCc1ccccc1)C1CCN(S(=O)(=O)c2ccc(OC(F)(F)F)cc2)CC1 | x | x | n | x | n | x
CC(=O)c1ccc(NC(=S)NCCc2ccc(Cl)cc2)cc1 | x | x | 50µM | x | n | x
